Here are results for 39 molecules from PubChem BioAssay (NCI).

About 83,000 compounds went through this panel and 20% of them were active in at least one assay; those are over-represented in the sample as a whole.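 In brief: 96-well plates, 48 h treatment, single concentration, percent growth endpoint.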 Calls of active or inactive are those of the source. Rule for the calls: active = growth percent below 10; inactive = the rest.

This assay concerns HL-60(TB) leukemia. Put plainly: NCI-60 one-dose screen, 48 h (100 = growth as untreated, 0 = no growth, -100 = all killed). The conditions noted are these: 10 µM unless noted.
Turning to `CCOC(=O)c1c(NC(=O)c2ccc(Cl)cc2)sc2c(CN(C)C)c(O)ccc12`, the growth was 12.5% (inactive). The value for `Cc1ccc(-c2nc3ccccc3c(=O)n2/N=C/c2cccc3ccccc23)cc1` was 85.1% (inactive). The value for `CC1=C(C(=O)Nc2ccc(F)cc2)C(c2ccc(Cl)cc2)C2=C(CC(C)(C)CC2=O)N1` (centres undefined) was 104% (inactive); that for `CC(C)(C)c1ccc(S(=O)(=O)Oc2ccc(-c3sc4cc(OS(=O)(=O)c5ccc(C(C)(C)C)cc5)ccc4c3C(=O)c3ccc(OCCN4CCCCC4)cc3)cc2)cc1` was 95.3% (inactive); that for `COc1ncc(-c2ccc3ncnc(Nc4cccc(Cl)c4)c3c2)cc1NS(=O)(=O)CCN1CCOCC1` was 23.9% (inactive). For the molecule `COc1cc(-c2nn(-c3ccc(NC(=O)NCCNS(=O)(=O)c4ccc(F)cc4)cc3)cc2-c2ccncc2)ccc1Cl`, the growth is -9.47% (active). On to `C/C=C(\C)C(=O)N[C@H]1C(O)C[C@]2(C)C3CC[C@@]4(C)C(CC[C@@H]4C(C)N(C)C)C3CCC2C1O` (some centres undefined), for which the growth is 5.7% (active). The same measure for `CCOC(=O)/C=C1\S/C(=N\Nc2cc(=O)[nH]c3ccccc23)N(c2ccccc2)C1=O`: 99.1% (inactive); for `N#CC(I)CS(=O)(=O)c1ccccc1` (centres undefined): 99% (inactive); for `Cc1cc(N=O)cc(C(C)(C)C)c1O`: 99.6% (inactive). Regarding `Cn1c(=O)c2[nH]c(NN)nc2n(C)c1=O`, the growth was 91.6% (inactive). For the molecule `O=C(c1ccc(Cl)cc1)N1CCCCC1`, the growth is 98.7% (inactive). Consider `CCCCCCCCCCCCNc1ncnc2[nH]ncc12`, for which the growth was 74.4% (inactive). For `Cc1cccc(-c2nnc(SCC(=O)Nc3ncc(Cc4ccccc4)s3)n2N2C(=O)CSC2=S)c1`, the growth was 97.8% (inactive). The same measure for `COc1cc(CSc2nc3ccc(C)cc3c(=O)n2-c2ccccc2)cc(OC)c1OC`: 12.2% (inactive); for `COc1cc([C@@H]2c3cc4c(cc3C(OC3O[C@@H]5COC(C)O[C@H]5[C@H](O)[C@H]3O)C3COC(=O)[C@@H]32)OCO4)cc(OC)c1O` (some centres undefined): -2.39% (active); for `Nc1c(C(=O)Nc2ccccc2)sc2nc3c(cc12)CN(Cc1ccccc1)CC3`: 83% (inactive). The same measure for `CCOC(=O)CC(=O)OC`: 97% (inactive); for `CCC(CCNc1cc(OC)cc2cccnc12)CN1C(=O)c2ccccc2C1=O` (centres undefined): 107% (inactive); for `COc1ccc(-n2nc(C(=O)NCC(=O)O)nc2-c2ccccc2)cc1`: 96.3% (inactive).

With `Cn1c(COC(=O)NCCN2CCOCC2)nc2c(N3CCOCC3)nc(-c3ccccc3)nc21`, the growth was -52.8% (active).

As for `CCOC(=O)N1CCC(N=C2CSc3nnc(-c4cc(C(F)(F)F)cc(C(F)(F)F)c4)n3N2)CC1`, the growth is -40.7% (active).

As for `O=C(NCc1cccc(CNC(=O)Nc2nc3ccccc3[nH]2)c1)Nc1nc2ccccc2[nH]1`, the growth was 10.1% (inactive). The same measure for `CCNCCNc1cc(C2CCCC2)c(C#N)c2nc3ccccc3n12`: -59.3% (active); for `COc1ccc2sc(-n3nc4nc5n(c(=O)c4c3N)-c3ccccc3Sc3ccccc3-5)nc2c1`: 66.6% (inactive); for `Cc1ccc(Nc2ccc(Nc3ccc(C)cc3)c3c2C(=O)c2cccc(O)c2C3=O)cc1`: 94.3% (inactive). `Cc1ccccc1Nc1n[nH]c(Cc2ccccc2)n1`: the growth was 66.9% (inactive). The same measure for `COc1cccc(-c2nn(-c3ccccc3)cc2-c2ccnc(N3CCOCC3)c2)c1`: 44.9% (inactive); for `CCn1c(=O)c2c(=O)c3c4c(oc3oc2c2ccccc21)C(=O)c1ccccc1C4=O`: -18.8% (active); for `N=C(N)c1ccc(S(N)(=O)=O)cc1`: 94.9% (inactive). On to `COc1cc2c(cc1OC)C(CC1(O)CCCCC1)N(S(=O)(=O)c1ccc(C)cc1)CC2` (centres undefined), for which the growth is -25% [100 µM] (active). The value for `CCOC(=O)n1cc(-c2nonc2-c2cn(C)c3ccccc23)c2ccccc21` was 1.6% (active); that for `N#CN1CC[C@H](C(=O)Nc2cc3cc(C(N)=O)ccc3cn2)C1` was -37.1% (active). The value for `Nc1n[nH]c2ccc([C@@H]3Nc4c(F)cc5[nH]ncc5c4[C@H]4C5CCC(C5)[C@@H]34)cc12` (some centres undefined) was 1.76% (active); that for `COc1nc(/C=C\Nc2ccc3c(c2)OCCOCCOCCOCCO3)nc(OC)n1` was 65.4% (inactive); that for `Cn1cc(-c2nn3cc(-c4cccs4)nc3s2)c2cc(F)ccc21` was 3.45% (active). For the molecule `C[C@@]1(CO)[C@H](O)CC[C@@]2(C)[C@H]1CC[C@H]1C[C@@H]3C[C@@]12CC[C@@]3(O)COC(=O)CN`, the growth is 3.18% (active).

For the molecule `CCCCCCCCN(CCCCCCCC)CC(O)c1cc(-c2ccccc2)nc2ccc(OC)cc12` (centres undefined), the growth was -28.4% (active).

For the molecule `O=c1ccccc(-c2ccc(Br)cc2)c1O`, the growth was -35.9% (active).
